# Screening data from PubChem.
# Hits are enriched below; roughly 2.4% of the tested compounds scored in any of these assays.
# SENP8 block-1 = blocks human SENP8 cleavage of Nedd8 substrate | recombinant SENP8, Nedd8 substrate fluorescence | inhibition, % at 20 µM | 360,000 tested, 0.64% active | AID 602440; in the data active = inhibition mostly above about 40%, no sharp cut-off; inactive = mostly below about 27%
# Target sequence (Q96LD8 whole entry, looked up): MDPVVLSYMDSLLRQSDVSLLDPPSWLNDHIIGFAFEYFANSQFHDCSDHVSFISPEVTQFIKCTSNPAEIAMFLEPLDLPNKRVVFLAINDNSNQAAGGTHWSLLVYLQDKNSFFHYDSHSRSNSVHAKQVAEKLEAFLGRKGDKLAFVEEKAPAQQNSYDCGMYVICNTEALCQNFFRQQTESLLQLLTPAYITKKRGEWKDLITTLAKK
# SENP6 block = inhibitors of human SENP6 protease; inhibition, % at 10 µM; Recombinant SENP6 catalytic domain, aminoluciferin luminescence; 330,000 tested, 1.8% active;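 active = inhibition above about 50% at the single tested dose, limit read from the data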;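 also: plate controls were DMSO wells with enzyme for no effect and DMSO wells lacking enzyme for full effect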
# SENP8 block-2 = blocks the human protease SENP8. Q96LD8. inhibition, % at 10 µM. purified SENP8, Z-RLRGG-aminoluciferin cleavage, luminescence. 330,000 tested, 1.2% active; in the data active = inhibition above about 50%
# SENP7 block = inhibitors of human SENP7 protease | 330,000 tested, 1.5% active | Q9BQF6 | recombinant SENP7, Z-RLRGG-aminoluciferin luminescence, 40 min | AID 434973 | inhibition, % at 5 µM;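 active = inhibition above about 50% at the single test dose, limit read from the data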;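 also: plate controls were DMSO with enzyme for no effect and no enzyme buffer wells for full effect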
# Platelet DG rel = modulates dense granule release in human platelets; inhibition, %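 (compounds screened at 7.5 µM in platelet-rich plasma)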; 300,000 tested, 0.22% active; human platelet-rich plasma, SFLLRN dense granule ATP release, luminescence; AID 1663;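 active = mean replicate score, as percent of positive control, at or above 50; inconclusive = mean below 50 but at least one replicate at or above 50; inactive = mean and every replicate below 50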
# SENP8 conf = human SENP8 inhibition, confirmed; 6,200 tested, 40% active; shares compounds with SENP7 block; inhibition, % at 12.5 µM; AID 488912; Recombinant SENP8, Z-RLRGG-aminoluciferin luminescence, 60 min;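 active = mean inhibition across replicates above about 50%, limit read from the data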
# SENP6 confirm = human SENP6 inhibition, confirmed. shares compounds with SENP7 block. 6,200 tested, 58% active. AID 488915. inhibition, % at 12.5 µM. recombinant SENP6, Z-RLRGG-aminoluciferin luminescence
# SENP7 conf = human SENP7 inhibition, confirmed | shares compounds with SENP7 block | inhibition, % at 12.5 µM | 6,200 tested, 69% active | recombinant SENP7, Z-RLRGG-aminoluciferin luminescence, 40 min
# Casp3 select = inhibits human caspase-3 in SENP selectivity test; shares compounds with SENP7 block; purified caspase-3, Z-DEVD-aminoluciferin luminescence, 60 min; inhibition, % at 12.5 µM; 6,200 tested, 60% active; AID 488918;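 active = mean inhibition above about 50%, limit read from the data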;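 also: plate controls were enzyme with DMSO for no effect and wells without caspase-3 for full effect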
# Target sequence (P42574 28-227 limits assumed): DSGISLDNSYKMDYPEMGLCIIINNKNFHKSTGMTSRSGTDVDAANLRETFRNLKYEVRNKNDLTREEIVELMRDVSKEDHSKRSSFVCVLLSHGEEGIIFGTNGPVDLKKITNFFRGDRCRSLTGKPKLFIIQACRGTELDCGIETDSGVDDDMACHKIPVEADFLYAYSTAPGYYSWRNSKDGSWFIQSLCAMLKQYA
# SENP luc ctr = luminescence interference (SENP counter-screen) | shares compounds with SENP7 block | Pre-incubated SENP8/Z-RLRGG-aminoluciferin, luciferase luminescence interference | inhibition, % at 12.5 µM | 6,200 tested, 39% active | AID 488919;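 active = mean inhibition above about 50% when retested at one dose, limit read from the data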;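 also: plate controls were DMSO wells with completed reaction for no effect and substrate without enzyme for full effect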
# Active calls of the source: *; ? = inconclusive; · = not tested or not shown.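 The calls were made as follows, unless noted: active = mean inhibition above about 50% in the one-dose retest (limit read from the data); inactive = the rest.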
SMILES,SENP8 block-1,SENP6 block,SENP8 block-2,SENP7 block,Platelet DG rel,SENP8 conf,SENP6 confirm,SENP7 conf,Casp3 select,SENP luc ctr
CCOc1ccc(OCC)c(NC(=O)CSCCc2ccccn2)c1,25.7,82.3*,2.3,8.8,-0.9,10.7,5.7,-3.0,-5.8,-6.0
Cc1ccc(NC(=S)Nc2cccc3cnccc23)cc1,-110.1,92.0*,86.8*,70.1*,-1.9,-3.1,24.6,4.1,7.0,8.9
CCc1c(C)sc(NC(=O)c2cccs2)c1C#N,-94.3,-1.7,-7.5,-3.8,-1.3,·,·,·,·,·
c1ccc(-n2nnc3c(N4CCOCC4)ncnc32)cc1,23.8,81.4*,50.4*,74.6*,10.3,10.8,13.7,33.2,33.6,21.2
COc1cc(O)cc2cc3c(c(O)c12)C(=O)CC(C)(O)O3 (configuration not stated),11.3,58.0*,21.0,12.8,·,2.1,8.7,17.4,24.0,29.5
O=C1/C(=C\c2ccc(O)cc2)SC(=S)N1Cc1ccccc1,1.5,72.3*,78.5*,7.9,-5.0,59.6*,81.9*,83.8*,20.4,35.9
O=C(O)c1ccc(/C=N\Nc2ccccn2)cc1,-2.7,91.7*,88.8*,94.9*,52.8*,94.6*,96.0*,101.8*,98.2*,88.9*
CSc1ncccc1C(=O)OCC(=O)N(CC(C)C)c1c(N)n(Cc2ccccc2)c(=O)[nH]c1=O,3.8,5.1,-2.4,-7.9,-7.0,·,·,·,·,·
O=C(COC(=O)C12CC3CC(CC(O)(C3)C1)C2)Nc1ccc(Cl)c(S(=O)(=O)N2CCOCC2)c1,14.9,2.0,1.1,9.3,·,·,·,·,·,·
CC(=Nc1cccc(O)c1)c1sc2ccccc2c1O,-5.0,91.1*,89.7*,89.7*,2.3,84.3*,81.7*,93.2*,54.2*,72.3*
O=S(=O)(c1cccc(-c2cn3cc(Cl)ccc3n2)c1)N1CCOCC1,-215.7,4.3,-8.1,-7.5,13.9,·,·,·,·,·
Cc1cc(C)c(NC(=O)C2CCCCN2C)c(C)c1 (configuration not stated),13.6,-25.3,-2.5,79.6*,-3.6,7.7,10.4,-2.6,1.5,-1.2
Cc1ccc(S(=O)(=O)N2CCN(C(=O)CN3CCc4ccccc4C3)CC2)cc1,17.3,-12.6,11.1,2.5,3.9,·,·,·,·,·
Cc1cc(=O)nc2c3ccccc3n(CC(=O)NCCC3=CCCCC3)n12,-35.2,-11.1,1.9,-1.8,6.8,·,·,·,·,·
Cc1ccc(NC(=O)c2cc3cccc([N+](=O)[O-])c3[nH]2)cc1,14.7,70.8*,56.3*,88.7*,-5.7,57.4*,63.3*,96.1*,66.2*,55.3*
COc1ccc(C(=O)Nc2ccc3c(c2)OCCO3)cc1,22.2,72.7*,69.8*,-15.5,·,80.9*,81.3*,96.9*,90.6*,82.9*
O=C(C1CC(c2ccccc2O)=NO1)N1CCc2ccccc2C1 (configuration not stated),4.2,-13.6,-6.2,4.7,0.8,·,·,·,·,·
O=C(Nc1ccc2ccccc2c1)c1ccc(Cl)cc1Cl,18.3,67.5*,55.5*,84.7*,-9.8,-0.5,53.8*,50.5*,54.6*,9.6
CCN(CC)C(=O)c1cccc(-c2csc(C(O)c3cccc(Cl)c3)n2)c1 (configuration not stated),-1.8,·,·,·,·,·,·,·,·,·
COc1cccc(C(=O)Nc2cccc(NC(=O)c3ccccc3Cl)c2)c1,1.1,24.0,3.5,0.1,-3.3,·,·,·,·,·
CC(C)(C)C(=O)Nc1ccc(Cc2ccncc2)cc1,5.7,·,·,·,-0.7,·,·,·,·,·
O=C(Cc1ccccc1)Nc1ccc(N2CCCCC2)cc1,18.4,38.8,54.1*,64.3*,37.2,-4.2,43.7,76.7*,73.4*,-0.3
COc1cccc(-n2sc3c(c2=S)-c2cc(OC)ccc2NC3(C)C)c1,36.8,-3.8,2.6,5.6,-1.0,·,·,·,·,·
